From PubChem BioAssay (NCATS)
Records with an inconclusive call do not appear. The source made the active and inactive calls. Calls follow the shape of the dose curve; as a rule, active = well fitted cell-killing curve with a large enough effect; inconclusive = small, poorly fitted or top-dose-only effect, or effect the other way; inactive = flat fitted curve, though single readings scatter.

What was measured:
Assay in all cases: Primary qHTS to identify gynecologic anti-cancer compounds using libraries of approved drugs and bioactive compounds (AID 1345084); also: nearly all actives have a fitted effect of over 55% in size
C33A = conditions: Gynecologic cancer cell panel viability, ATPlite luminescence, 48 h; series mostly up to 57.5 µM
Procedure, shortened: (§1)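 Five-point cytotoxicity, 48 h drug exposure at 37 C, 5% CO2, on cells seeded 16 h beforehand. ATP content read by ATPlite luminescence.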

CAOV3 = conditions: Gynecologic cancer cell panel viability, ATPlite luminescence, 48 h; series mostly up to 57.5 µM
Procedure, shortened: as §1

CASKI = conditions: Gynecologic cancer cell panel viability, ATPlite luminescence, 48 h; series mostly up to 57.5 µM
Procedure, shortened: as §1

Es-2 = conditions: Gynecologic cancer cell panel viability, ATPlite luminescence, 48 h; series mostly up to 57.5 µM
Procedure, shortened: as §1

HeLa = conditions: Gynecologic cancer cell panel viability, ATPlite luminescence, 48 h; series mostly up to 57.5 µM
Procedure, shortened: as §1

Hek293T = conditions: Gynecologic cancer cell panel viability, ATPlite luminescence, 48 h, control line for the selectivity index; series mostly up to 57.5 µM
Procedure, shortened: as §1

JEG-3 = conditions: Gynecologic cancer cell panel viability, ATPlite luminescence, 48 h; series mostly up to 57.5 µM
Procedure, shortened: as §1

OV90 = conditions: Gynecologic cancer cell panel viability, ATPlite luminescence, 48 h; series mostly up to 57.5 µM
Procedure, shortened: as §1

PA-1 = conditions: Gynecologic cancer cell panel viability, ATPlite luminescence, 48 h; series mostly up to 57.5 µM
Procedure, shortened: as §1

SKOV3 = conditions: Gynecologic cancer cell panel viability, ATPlite luminescence, 48 h; series mostly up to 57.5 µM
Procedure, shortened: as §1

Tov-21-G = conditions: Gynecologic cancer cell panel viability, ATPlite luminescence, 48 h; series mostly up to 57.5 µM
Procedure, shortened: as §1

Tov112D = conditions: Gynecologic cancer cell panel viability, ATPlite luminescence, 48 h; series mostly up to 57.5 µM
Procedure, shortened: as §1
% is scaled to controls: 0 for no effect and ±100 for the full control effect.

COc1ccc(CCC(=O)O)c(O[C@@H]2O[C@H](CO)[C@@H](O)[C@H](O)[C@H]2O)c1
inactive: Potency (C33A) | Potency (CAOV3) | outcome (CASKI) | Potency (Es-2) | Potency (HeLa) | Potency (Hek293T) | Potency (JEG-3) | Potency (OV90) | Potency (PA-1) | Potency (SKOV3) | Potency (Tov-21-G) | Potency (Tov112D)

CC1CC(=O)[C@]2(O)C(C(=O)OCCc3ccc(O)c(O)c3)=CO[C@@H](O[C@@H]3O[C@H](CO)[C@@H](O)[C@H](O)[C@H]3O)[C@H]12 (stereo partly drawn)
inactive: Potency (C33A) | Potency (CAOV3) | outcome (CASKI) | Potency (Es-2) | Potency (HeLa) | Potency (Hek293T) | Potency (JEG-3) | Potency (OV90) | Potency (PA-1) | Potency (SKOV3) | Potency (Tov-21-G) | Potency (Tov112D)

CC1OC(O[C@@H]2[C@@H](O)[C@H](OC(=O)[C@]34CCC(C)(C)C[C@H]3C3=CCC5[C@@]6(C)CC[C@H](O[C@@H]7O[C@H](C(=O)O)[C@@H](O)[C@H](O[C@@H]8OC[C@@H](O)[C@H](O)[C@H]8O)[C@H]7O[C@@H]7O[C@H](CO)[C@H](O)[C@H](O)[C@H]7O)[C@@](C)(C=O)C6CC[C@@]5(C)[C@]3(C)C[C@H]4O)O[C@H](C)[C@@H]2OC2OC(C)C(OC3OCC(O)C(O)C3O)C(O)C2O)C(O)C(O)C1O (stereo partly drawn)
inactive: activity change, negative = cytotoxicity (C33A) 2.48% [at 6.55 µM] | activity change, negative = cytotoxicity (CAOV3) 7.91% [at 6.55 µM] | activity change, negative = cytotoxicity (CASKI) 19.4% [at 6.55 µM] | activity change, negative = cytotoxicity (Es-2) -0.176% [at 6.55 µM] | activity change, negative = cytotoxicity (HeLa) 18.4% [at 6.55 µM] | activity change, negative = cytotoxicity (Hek293T) 1.68% [at 6.55 µM] | activity change, negative = cytotoxicity (JEG-3) 0.0438% [at 6.55 µM] | activity change, negative = cytotoxicity (OV90) 6.42% [at 6.55 µM] | activity change, negative = cytotoxicity (PA-1) -6.4% [at 6.55 µM] | activity change, negative = cytotoxicity (SKOV3) -2.08% [at 6.55 µM] | activity change, negative = cytotoxicity (Tov-21-G) 5.64% [at 6.55 µM] | activity change, negative = cytotoxicity (Tov112D) 10.7% [at 6.55 µM]

C=C1C[C@@]2(O)O[C@@]3(C[C@H]2C(C)C)[C@@H](C)CC[C@@H]13
inactive: Potency (C33A) | Potency (CAOV3) | outcome (CASKI) | Potency (Es-2) | Potency (HeLa) | Potency (Hek293T) | Potency (JEG-3) | Potency (OV90) | Potency (PA-1) | Potency (SKOV3) | Potency (Tov-21-G) | Potency (Tov112D)

CC(/C=C/C=C(\C)C(=O)O[C@@H]1O[C@H](CO[C@@H]2O[C@H](CO)[C@@H](O)[C@H](O)[C@H]2O)[C@@H](O)[C@H](O)[C@H]1O)=C\C=C\C=C(C)\C=C\C=C(/C)C(=O)O[C@@H]1C[C@](O)(C(=O)O)C[C@@H](O)[C@H]1OC(=O)/C=C/c1ccc(O)c(O)c1
inactive: activity change, negative = cytotoxicity (C33A) 17.9% [at 11.6 µM] | activity change, negative = cytotoxicity (CAOV3) -20% [at 11.6 µM] | activity change, negative = cytotoxicity (CASKI) 21.7% [at 11.6 µM] | activity change, negative = cytotoxicity (Es-2) 1.04% [at 11.6 µM] | activity change, negative = cytotoxicity (HeLa) 2.81% [at 11.6 µM] | activity change, negative = cytotoxicity (Hek293T) -2.06% [at 11.6 µM] | activity change, negative = cytotoxicity (JEG-3) 7.27% [at 11.6 µM] | activity change, negative = cytotoxicity (OV90) 8.2% [at 11.6 µM] | activity change, negative = cytotoxicity (PA-1) -12.7% [at 11.6 µM] | activity change, negative = cytotoxicity (SKOV3) 3.61% [at 11.6 µM] | activity change, negative = cytotoxicity (Tov-21-G) 0.602% [at 11.6 µM] | activity change, negative = cytotoxicity (Tov112D) -1.9% [at 11.6 µM]

CC1CC(O)/C=C/C(O)/C=C\C(=O)O1 (stereo not drawn)
inactive: Potency (C33A) | Potency (CAOV3) | outcome (CASKI) | Potency (Es-2) | Potency (HeLa) | Potency (Hek293T) | Potency (JEG-3) | Potency (OV90) | Potency (PA-1) | Potency (SKOV3) | Potency (Tov-21-G) | Potency (Tov112D)

CCC1=C(C)C(=O)C(C)CC12C(=O)CCC2C(=O)O (stereo not drawn)
inactive: Potency (C33A) | Potency (CAOV3) | outcome (CASKI) | Potency (Es-2) | Potency (HeLa) | Potency (Hek293T) | Potency (JEG-3) | Potency (OV90) | Potency (PA-1) | Potency (SKOV3) | Potency (Tov-21-G) | Potency (Tov112D)

CC1(C)C(=O)CCC2(C)C1C(O)C=C1COC(=O)C12O (stereo not drawn)
inactive: Potency (C33A) | Potency (CAOV3) | outcome (CASKI) | Potency (Es-2) | Potency (HeLa) | Potency (Hek293T) | Potency (JEG-3) | Potency (OV90) | Potency (PA-1) | Potency (SKOV3) | Potency (Tov-21-G) | Potency (Tov112D)

COc1cnc(-n2cnc(C)n2)c2[nH]cc(C(=O)C(=O)N3CCN(C(=O)c4ccccc4)CC3)c12
inactive: Potency (C33A) | Potency (CAOV3) | outcome (CASKI) | Potency (Es-2) | Potency (HeLa) | Potency (Hek293T) | Potency (JEG-3) | Potency (OV90) | Potency (PA-1) | Potency (SKOV3) | Potency (Tov-21-G) | Potency (Tov112D)

CC(=O)O[C@H]1C[C@@H](O)C(C)(C)C2C[C@@H](OC(C)=O)[C@]3(C)C(CC[C@@]4(C)[C@H](c5ccoc5)OC(=O)[C@H]5O[C@]543)[C@]21C (stereo partly drawn)
inactive: Potency (C33A) | Potency (CAOV3) | outcome (CASKI) | Potency (Es-2) | Potency (HeLa) | Potency (Hek293T) | Potency (JEG-3) | Potency (OV90) | Potency (PA-1) | Potency (SKOV3) | Potency (Tov-21-G) | Potency (Tov112D)

CC1CC(=O)C2=C(O1)OC1(C)CCC3C(C)(C)C4OC4C(=O)C3(C)C1C2 (stereo not drawn)
inactive: Potency (C33A) | Potency (CAOV3) | outcome (CASKI) | Potency (Es-2) | Potency (HeLa) | Potency (Hek293T) | Potency (JEG-3) | Potency (OV90) | Potency (PA-1) | Potency (SKOV3) | Potency (Tov-21-G) | Potency (Tov112D)

C[C@@]12CC3(S(=O)(=O)O)OC(O1)[C@]1(COC(=O)c4ccccc4)[C@H]3C[C@]21O[C@@H]1O[C@H](CO)[C@@H](O)[C@H](O)[C@H]1O
inactive: Potency (C33A) | Potency (CAOV3) | outcome (CASKI) | Potency (Es-2) | Potency (HeLa) | Potency (Hek293T) | Potency (JEG-3) | Potency (OV90) | Potency (PA-1) | Potency (SKOV3) | Potency (Tov-21-G) | Potency (Tov112D)

CC1CCC2(C(=O)O)CCC3(C)C(=CCC4C5(C)CCC(O)C(C)(C(=O)O)C5CCC43C)C2C1(C)O (stereo not drawn)
inactive: Potency (C33A) | Potency (CAOV3) | outcome (CASKI) | Potency (Es-2) | Potency (HeLa) | Potency (Hek293T) | Potency (JEG-3) | Potency (OV90) | Potency (PA-1) | Potency (SKOV3) | Potency (Tov-21-G) | Potency (Tov112D)

CC(C)=CCC[C@@](C)(O)[C@H]1CC[C@]2(C)[C@@H]1[C@H](O)CC1[C@@]3(C)CC[C@H](O[C@@H]4O[C@H](CO)[C@@H](O)[C@H](O)[C@H]4O[C@@H]4O[C@H](CO)[C@@H](O)[C@H](O)[C@H]4O)C(C)(C)[C@@H]3CC[C@]12C (stereo partly drawn)
inactive: Potency (C33A) | Potency (CAOV3) | outcome (CASKI) | Potency (Es-2) | Potency (HeLa) | Potency (Hek293T) | Potency (JEG-3) | Potency (OV90) | Potency (PA-1) | Potency (SKOV3) | Potency (Tov-21-G) | Potency (Tov112D)
